Results: PubChem BioAssay (NCATS)
Inconclusive results are not listed. Unmarked numbers belong to inactive results. Calls follow the shape of the dose curve; as a rule, active = well fitted cell-killing curve with a large enough effect; inconclusive = small, poorly fitted or top-dose-only effect, or effect the other way; inactive = flat fitted curve, though single readings scatter.

tested on: Hek293T; experiment: Primary qHTS to identify gynecologic anti-cancer compounds using libraries of approved drugs and bioactive compounds (AID 1345084); conditions: Gynecologic cancer cell panel viability, ATPlite luminescence, 48 h, control line for the selectivity index; series mostly up to 57.5 µM; activity change, negative = cytotoxicity: at the top concentration; also: nearly all actives have a fitted effect of over 55% in size
Outline: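 48 h compound exposure at 37 C, 5% CO2; five-point qHTS. ATPlite luminescence readout of cell ATP.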
% is scaled to controls: 0 for no effect and ±100 for the full control effect.

SMILES	activity change, negative = cytotoxicity
C1CCC[C@H]2CCCN3CC[C@@H](CCCCCC[C@@H]4CCCN5CC[C@@H](CC1)O[C@@H]45)O[C@@H]23	4.56% [at 0.155 µM]
Cc1[nH]c2ccccc2c1C1=C(NCCc2ccc(F)cc2)C(=O)N(C)C1=O	5.63%
OC[C@H]1O[C@@H](O[C@H]2[C@H](OCCc3ccccc3)O[C@H](CO)[C@@H](O)[C@@H]2O)[C@H](O)[C@@H](O)[C@@H]1O	6.12% [at 25.3 µM]
C=C1[C@@H]2CC[C@@H]3[C@@](CCC4C(C(=O)O)(C(=O)O)C[C@@H](O[C@@H]5O[C@H](CO)[C@@H](O)[C@H](O)[C@H]5OC(=O)CC(C)C)C[C@]43C)(C2)[C@H]1O (some centres undefined)	3.87% [at 25.3 µM]
CC(=O)C1=C(C)N(c2cccc(C(F)(F)F)c2)C(=O)N[C@H]1c1ccc(C#N)nc1	-1.04% [at 11.6 µM]
CC(CCC1(O)OC2CC3C4CCC5CC(O[C@@H]6O[C@H](CO)[C@@H](O)[C@H](O)[C@H]6O[C@@H]6O[C@@H](C)[C@H](O)[C@@H](O)[C@H]6O)C(O)CC5(C)C4CCC3(C)C2C1C)CO[C@@H]1O[C@H](CO)[C@@H](O)[C@H](O)[C@H]1O (some centres undefined)	17.8% [at 11.6 µM]
OCC1OC(Oc2cc(O)cc(/C=C/c3ccc(O)cc3)c2)C(O)C(O)C1O (centres undefined)	2.45% [at 38.5 µM]
CCC(C)/C=C(C)/C=C/c1cc2c(cn1)C(=O)C(C)(OC(C)=O)C(O)=C2Cl (centres undefined)	-10.1% [at 38.5 µM]
CC1=CC(=O)CC(C)(C)[C@@]1(O)CC[C@@H](C)O[C@@H]1O[C@H](CO)[C@@H](O)[C@H](O)[C@H]1O	9.78% [at 38.5 µM]
